Sampled rows, rich in hits. Any-hit rate of the full collection: about 3.2%.
GALK inh – inhibitors of human galactokinase; 270,000 compounds, 0.007% hits; P51570; Potency, µM (highest dose often 57.5 µM), without a hit: top-dose activity change, negative = inhibition, usual class: inhibitors; Purified GALK, Kinase-Glo residual ATP luminescence; further: potency means the concentration at half of the fitted maximal effect
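Luminescence from leftover ATP (Ultra-Glo luciferase/luciferin) served as read-out after a 1 h room-temperature reaction of 5 nM GALK with 35 uM ATP and 100 uM galactose.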
Coupling enz – inhibits coupling enzyme system, counter-screen for aldolase hits; coupling enzyme system counterscreen, AmpLite Red fluorescence; activity change, negative = inhibition, % at 58.2 µM, hits read low; 290,000 compounds, 0.67% hits; AID 2472; in the data active means activity change below about -30%
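Activity here indicates interference with the coupling reaction, not aldolase inhibition. Compounds at 57.5 uM final met coupling enzymes for 10 min at RT; substrate and AmpLite Red detection followed, with a 525/598 nm fluorescence read after 20 min.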
VDR inh – blocks the human vitamin D receptor; VDR-SRC2-3 peptide fluorescence polarization, 2 h; Potency, µM, for the others: max response, negative = inhibition, actives largely listed as inhibitors; 400,000 compounds, 0.93% hits; further: potency means the concentration at half of the fitted maximal effect
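Fluorescence polarization assay measuring small-molecule disruption of VDR binding to the coregulator peptide SRC2-3. Compounds were pin-transferred (23 nl) into the reagent mix and incubated 2 h at room temperature before reading.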
USP2a block – USP2a (human) protease inhibition; O75604; USP2 core, Ub-CHOP2 coupled fluorogenic reporter, 485/531; Potency, µM (titrated, usually from 38.3 µM), for the others: at the top dose activity change, negative = inhibition, actives largely listed as inhibitors; 330,000 compounds, 0.01% hits; AID 463254;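 further: potency means the concentration at half of the fitted maximal effect; plate controls were DMSO wells for no effect and full inhibition by NEM control for full effect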
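USP2 core (10nM final) preincubated 30min RT with compound in 20mM Tris-HCl pH 8.0, 2mM CaCl2, 2mM beta-mercaptoethanol, 0.05% CHAPS; 25nM Ub-CHOP2 plus 25nM reporter substrate added, fluorescence (Ex485/Em531) read after 60min.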
USP1 inh – blocks the human USP1/UAF1 deubiquitinase complex; O94782; recombinant USP1/UAF1, Ub-Rhodamine cleavage fluorescence; Potency, µM (doses to about 57.1 µM), inactives show at the top dose activity change, negative = inhibition, actives largely listed as inhibitors; 390,000 compounds, 0.23% hits; AID 743255; further: potency means the concentration at half of the fitted maximal effect; nearly all actives have a fitted effect of over 60% in size
Target sequence (O94782 whole entry, looked up): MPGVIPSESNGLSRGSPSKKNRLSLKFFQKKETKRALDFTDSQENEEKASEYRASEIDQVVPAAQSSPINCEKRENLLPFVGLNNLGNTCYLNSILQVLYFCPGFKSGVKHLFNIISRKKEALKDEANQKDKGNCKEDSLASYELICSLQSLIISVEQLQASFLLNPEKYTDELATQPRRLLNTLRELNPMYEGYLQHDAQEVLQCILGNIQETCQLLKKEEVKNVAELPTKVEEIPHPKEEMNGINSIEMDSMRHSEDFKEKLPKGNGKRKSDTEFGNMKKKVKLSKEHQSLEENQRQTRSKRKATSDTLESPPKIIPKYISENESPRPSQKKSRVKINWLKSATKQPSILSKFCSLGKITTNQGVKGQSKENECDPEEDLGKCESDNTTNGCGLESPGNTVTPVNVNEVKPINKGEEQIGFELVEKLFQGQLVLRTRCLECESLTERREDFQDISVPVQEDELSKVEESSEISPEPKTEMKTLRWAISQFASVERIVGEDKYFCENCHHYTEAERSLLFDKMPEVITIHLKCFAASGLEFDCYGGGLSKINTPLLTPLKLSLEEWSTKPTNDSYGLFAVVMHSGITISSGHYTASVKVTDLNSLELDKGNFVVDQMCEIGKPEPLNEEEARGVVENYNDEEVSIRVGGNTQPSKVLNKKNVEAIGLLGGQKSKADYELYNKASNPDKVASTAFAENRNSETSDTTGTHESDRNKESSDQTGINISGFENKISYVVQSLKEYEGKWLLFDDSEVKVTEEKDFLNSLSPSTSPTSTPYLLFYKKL
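High-throughput fluorogenic screen: 1nM USP1/UAF1 complex, Ub-Rho substrate 150nM final, 50mM HEPES pH 7.8 with 0.5mM EDTA, 0.1 mg/ml BSA, 1mM TCEP and 0.01% Tween-20.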
PLK1 PBD block – inhibitors of human PLK1 polo-box domain binding. P53350. Plk1 PBD binding of FITC phosphopeptide, fluorescence polarization. Potency, µM, without a hit: max response, negative = inhibition, hits mostly inhibitors. 360,000 compounds, 2.8% hits. AID 720504; further: potency means the concentration at half of the fitted maximal effect; series mostly up to about 57 µM; nearly all actives have a fitted effect of over 65% in size
* = called active by the depositor; ? = inconclusive; nt = no result given; ! = a repeat was not active. Unless noted, the call rests on the fitted dose curve; in most records, active means well fitted curve in the direction sought with a large enough effect; inconclusive means small, poorly fitted or top-dose-only effect, or another doubt; inactive means no such curve, though single readings can be large; an effect the other way counts as inactive or inconclusive. Unless noted, on the % scale 0 is the no-effect control and ±100 the full control effect.

SMILES | GALK inh | Coupling enz | VDR inh | USP2a block | USP1 inh | PLK1 PBD block
COc1ccccc1-c1cc(C(=O)Nc2sc3c(c2C#N)CCCC3)no1 | nt | nt | 79µM* | nt | 11% | nt
CC(=O)c1cnc2nc(SCc3ccc(C)cc3)nn2c1C | -1% | 0 | ? | 2% | -19% | 24µM*
CC[n+]1c(/C=C2/C=C(C)CC(C)(C)C2)sc2ccc(OC)cc21 | -2% | -26 | ? | 3% | -20% | 21µM*
CCN(CC)c1nc2ccccc2nc1C(C#N)C(=O)NCCc1ccccc1 (stereo unspecified) | 0% | -2 | -16% | 4% | 150% | 13µM*
Cc1ccc(S(=O)(=O)N2C(c3cccc(Cl)c3)CC=C(C(=O)O)C2c2cccc(Cl)c2)cc1 (stereo unspecified) | nt | nt | nt | nt | nt | -4%
CCN=C1SC(CC(=O)NC2CCCCC2)C(=O)N1CC (stereo unspecified) | -2% | 0 | 6% | 4% | -17% | -2%
CC(C)(C=O)C1=CC(=O)c2ccccc2C1=O | -2% | -63* | 45µM* | 1% | ? | 2.1µM*
CC12CCC(C(=O)Nc3ccccc3)(C/C1=N\O)C2(C)C (stereo unspecified) | 1% | 0 | 1% | 0% | -9% | -5%
Cc1oc(-c2ccccc2F)nc1CSCC(=O)NCCc1ccccc1 | nt | nt | -11% | nt | -10% | nt
N#CC1=C(SCC(=O)Nc2cccc3cccnc23)NC(=O)C(C#N)C12CCCCC2 (stereo unspecified) | -3% | -36* | 19% | -6% | -18% | ?
O=C(O)C1CCCCC1C(=O)Nc1cccc(C(=O)N2CCCCC2)c1 (stereo unspecified) | 0% | 6 | -13% | 1% | -6% | -7%
CC(C)Cc1ccc(CN2CCCC(NC(=O)CCN3CCCCC3=O)C2)cc1 (stereo unspecified) | 0% | 0 | 19% | 1% | -7% | 7%
S=c1[nH]nc(COc2ccccc2)n1/N=C/c1ccccc1Cl | -3% | 3 | -28% | -1% | -14% | 27µM*
CC1CCCC(NC(=O)CCS(=O)(=O)c2ccc3c(c2)NC(=O)CS3)C1C (stereo unspecified) | -2% | nt | ? | 3% | -26% | 30µM*
CCCn1c(=N)c(C(=O)NCc2ccc3c(c2)OCO3)cc2c(=O)n3cccc(C)c3nc21 | 0% | 1 | -12% | 3% | -7% | -3%
CCOC(=O)c1c(NC(=S)NC)sc2c1CC(C)(C)SC2 | 0% | 0 | ? | 1% | -17% | 24µM*
CC(C)C(=O)Nc1cccc(C(=O)Nc2nnc(C(C)C)s2)c1 | 1% | 3 | 18% | -4% | -12% | -3%
O=c1c2ccccc2ncn1Cc1cccc2ccccc12 | 3% | 5 | -2% | 0% | -3% | 7%
O=C(O)CN1C(=O)/C(=C\c2cccc(OCc3ccccc3F)c2)SC1=S | nt | 15 | ? | -9% | -18% | 30µM*
COc1ccc(C(=O)CCN2CCCCCC2)cc1 | 2% | 1 | 28µM* | 4% | -16% | 16µM*
CC(C)CCNC(=O)COc1ccc2c(c1)C(=O)CC(C)(C)O2 | -2% | 2 | -5% | 0% | -2% | -1%
COc1ccc(/C=C/c2c([N+](=O)[O-])c(=O)n(C)c(=O)n2C)c(OC)c1OC | 0% | 5 | -10% | 2% | -18% | -15%
CCOC(=O)c1c(NC(=O)c2cc(C)on2)sc(C)c1C | nt | nt | 79µM* | nt | 13% | nt
CCN(CC)S(=O)(=O)c1ccc(NC2c3ncccc3C(=O)N2Cc2ccccc2)cc1 (stereo unspecified) | 3% | 0 | -4% | -7% | -22% | -29%
CC(=O)c1ccc2c3c(cccc13)CC2 | -2% | 1 | -14% | -1% | -20% | -11%
SMILES | GALK inh | Coupling enz | VDR inh | USP2a block | USP1 inh | PLK1 PBD block
Cc1nn(-c2ccc(C(=O)O)cc2)c(N)c1-c1ccccc1 | -2% | -3 | 7% | -1% | 1% | -13%
CN(C)c1ccc(C=NN2C(=O)CSC2=S)c(Cl)c1 | nt | nt | nt | nt | -12% | 1%
CSc1nc(-c2ccc(Cl)cc2)c(C#N)c(=O)n1C | 0% | 3 | 9% | 5% | -20% | -10%
CN(C(=O)COC(=O)C1c2ccccc2Oc2ccccc21)C1CCS(=O)(=O)C1 (stereo unspecified) | 5% | 0 | 2% | -1% | -15% | -10%
O=C(NCc1ccccc1)c1nc(-c2c(F)cccc2F)oc1-c1ccccc1 | nt | nt | nt | nt | nt | 1%
CC(C)CCn1c(=S)[nH]c2ncccc2c1=O | -2% | 6 | 4% | 1% | -16% | -4%
CCOC(=O)c1c(O)c(Cl)c(C)[nH]c1=O | -1% | 0 | 5% | -4% | -6% | 27µM*
CCOC(=O)C1CCN(C2=C(NS(=O)(=O)c3ccc(Br)cc3)C(=O)c3ccccc3C2=O)CC1 | 7% | -33* | ? | 1% | ? | ?
CC(=O)Nc1ccc(SC[C@H](C)CN2CC[C@H](O)CCC2=O)cc1 | nt | nt | ? | 1% | -27% | 19µM*
COC/C=C/C1=CC2=CC(=O)C(C)(OC(=O)C3CCCC3)C(=O)C2=CO1 (stereo unspecified) | -2% | 3 | ? | 10% | ? | 24µM*
CSc1nnc(-c2ccc(S(=O)(=O)N3CCCC3)cc2)n1C | 0% | 2 | 9% | 1% | -9% | -1%
O=C(O)COc1ccc2oc3c(c2c1)CCCC3 | -2% | 12 | -15% | -1% | 3% | -20%
C=CCNC(=O)c1oc2ccc(S(=O)(=O)N(CC)CC)cc2c1C | 0% | 5 | -19% | 0% | -20% | 9.5µM*
CCn1c(=O)c([N+](=O)[O-])c(Cl)c2ccccc21 | -3% | 0 | ? | -1% | -26% | 2.4µM*
O=C(/C=C/Sc1ccc(C(F)(F)F)cn1)c1ccccc1 | nt | 3 | 79µM* | 2% | -14% | -16%
CNS(=O)(=O)c1ccc(NC(=O)c2ccoc2C)cc1 | 6% | 2 | 3% | 0% | -19% | -2%
O=C(N/N=C\CCc1ccccc1)c1ccco1 | 2% | -2 | ? | 2% | -4% | 15µM*
COc1ccccc1N=NC1=C(O)CC(C)(C)CC1=O | nt | 2 | 7% | -13% | -12% | 6%
O=c1c2c(-c3cccs3)csc2ncn1-c1ccccc1 | -3% | 2 | 4% | -4% | -7% | -7%
CCOc1cc(/C=N/NC(=O)c2cccnc2)ccc1OCC(N)=O | -2% | -1 | ? | 0% | -2% | -14%

Source: PubChem BioAssay (National Center for Advancing Translational Sciences (NCATS))
